# Experimental data: PubChem BioAssay (NCI)
# Compounds without any hit were thinned out: in the full panel of roughly 83,000, 20% have a hit.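 Treatment: one concentration, 48 hours, 96-well format. Scoring: percent growth, with anything below 10 considered active.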 Calls of active or inactive are those of the source.
# Test system: NCI/ADR-RES ovarian
# Assay: NCI-60 one-dose screen, 48 h (100 = growth as untreated, 0 = no growth, -100 = all killed)
# Settings: 10 µM unless noted
row,SMILES,growth
1,O=C1c2cc(Br)ccc2Oc2cc([N+](=O)[O-])ccc2N1c1ccc(I)cc1F,99.6% (inactive)
2,O=c1oc2ccc(Cl)cc2c(=O)n1-c1ccc(Cl)cc1F,6.2% (active)
3,COc1ccc(C2C3=C(COC3=O)N(CCO)c3cc4c(cc32)OCCO4)cc1 (stereo not drawn),95.5% (inactive)
4,CC[C@]1(O)C[C@@H]2CN(CCc3c([nH]c4ccccc34)[C@@](C(=O)OC)(c3cc4c(cc3OC)N(C)[C@H]3[C@@](O)(C(=O)OC)[C@H](OC(=O)CCCBr)[C@]5(CC)C=CCN6CC[C@]43[C@@H]65)C2)C1,13.8% (inactive)
5,O=C1c2cc(Cl)ccc2Oc2cc([N+](=O)[O-])ccc2N1c1ccc(F)cc1F,97.7% (inactive)
6,CC[C@]1(O)C[C@@H]2CN(CCc3c([nH]c4ccccc34)[C@@](C(=O)OC)(c3cc4c(cc3OC)N(C)[C@H]3[C@@](O)(C(=O)OC)[C@H](OC(C)=O)[C@]5(CC)C=CCN6CC[C@]43[C@@H]65)C2)C1,-19.8% (active)
7,O=c1c2cc(F)ccc2sc2c(NCCCNCCO)nc3ccc(Cl)cc3c12,85.8% (inactive)
8,Nc1ccc(-c2nn3c(CCC(=O)c4nc5ncccc5[nH]4)nnc3s2)c(O)c1,93.8% (inactive)
9,O=c1oc2ccc(Br)cc2c(=O)n1-c1ccc(Cl)cc1F,8.34% (active)
10,O=C(c1ccccc1)N(C(=S)NCCc1ccc(Cl)cc1)c1ccccc1,99% (inactive)
11,O=c1oc2ccc(Cl)cc2c(=O)n1-c1ccc(F)cc1F,7.29% (active)
12,CC(C)C[C@H](C(=O)N[C@@H](C)C(N)=O)N1CC=CCN(O)S1(=O)=O,105% [5 µM] (inactive)
13,O=C(Nc1ccc(Cl)cc1F)c1cc(I)ccc1O,11.3% (inactive)
14,O=C(CCc1nnc2sc(Cc3ccccc3Cl)nn12)c1nc2ncccc2[nH]1,95.4% (inactive)

# Test system: T-47D breast
# Assay: as above
# Settings: 10 µM unless noted
row,SMILES,growth
1,COc1c(B(O)O)cccc1-c1nc2ccc3[nH]ncc3c2c2c1C1CCC2C1 (stereo not drawn),101% (inactive)
2,O=C(Nc1ccc(Cl)cc1F)c1cc(F)ccc1O,-8.15% (active)
3,O=c1oc2ccc(I)cc2c(=O)n1-c1ccc(I)cc1F,-3.25% (active)
4,NCCNc1nc2ccc(F)cc2c2c(=O)c3cc(F)ccc3sc12,33.7% (inactive)
5,O=C(Nc1ccc(Br)cc1F)c1cc(F)ccc1O,-3.86% (active)
6,Cc1ccc(Nc2nc(N)c3ccccc3n2)cc1Cl,58.1% (inactive)
7,O=C1c2cc(I)ccc2Oc2cc([N+](=O)[O-])ccc2N1c1ccc(Cl)cc1F,82.5% (inactive)
8,CC1=C(C(=O)OCC2CCN(C(=O)OC(C)(C)C)CC2)[C@H](c2cccc(Br)c2)C2=C(CC(C)(C)CC2=O)N1,22% (inactive)
9,O=C(c1ccccc1)N(C(=S)NCCc1ccc(Cl)cc1)c1ccc(Cl)cc1,45.5% (inactive)
10,C#CCn1cc(C=C2C(=O)NC(=O)NC2=O)c2cc(Cl)ccc21,60.8% (inactive)
11,O=c1oc2ccc(Br)cc2c(=O)n1-c1ccc(F)cc1F,-9.1% (active)
12,O=C(Nc1ccc(Br)cc1F)c1cc(I)ccc1O,-14% (active)
13,O=c1oc2ccc(Cl)cc2c(=O)n1-c1cc(C(F)(F)F)cc(C(F)(F)F)c1,-9.71% (active)
14,O=c1oc2ccc(Br)cc2c(=O)n1-c1ccc(I)cc1F,-1.18% (active)
15,O=c1oc2ccc(-c3ccc(F)cc3F)cc2c(=O)n1-c1cccc(C(F)(F)F)c1,-13.7% (active)
16,O=c1oc2ccc(F)cc2c(=O)n1-c1ccc(Br)cc1F,-12.3% (active)
17,O=c1oc2ccc(I)cc2c(=O)n1-c1ccc(Br)cc1F,-7.37% (active)
18,Cc1nc(Nc2ccccn2)sc1C(=O)/C=C/c1ccc(Cl)cc1,58.1% (inactive)
19,Nc1cccc(Nc2cc(S(=O)(=O)O)c(N)c3c2C(=O)c2ccccc2C3=O)c1,93.1% (inactive)
20,COc1ccc2sc(N(Cc3cccnc3)C(=O)c3ccc(C#N)cc3)nc2c1,78.3% (inactive)

row,SMILES,growth
1,COc1cccc(C2=NN3C(C2)c2ccccc2OC3c2ccc(/C=C3\SC(=O)NC3=O)cc2)c1 (stereo not drawn),100% (inactive)
2,O=C1c2cc(Br)ccc2Oc2cc([N+](=O)[O-])ccc2N1c1ccc(I)cc1F,100% (inactive)
3,O=c1oc2ccc(Cl)cc2c(=O)n1-c1ccc(Cl)cc1F,-12% (active)
4,COc1ccc(C2C3=C(COC3=O)N(CCO)c3cc4c(cc32)OCCO4)cc1 (stereo not drawn),80.4% (inactive)
5,CC[C@]1(O)C[C@@H]2CN(CCc3c([nH]c4ccccc34)[C@@](C(=O)OC)(c3cc4c(cc3OC)N(C)[C@H]3[C@@](O)(C(=O)OC)[C@H](OC(=O)CCCBr)[C@]5(CC)C=CCN6CC[C@]43[C@@H]65)C2)C1,74.2% (inactive)
6,O=C1c2cc(Cl)ccc2Oc2cc([N+](=O)[O-])ccc2N1c1ccc(F)cc1F,72% (inactive)
7,COc1ccccc1N1C(=N)S/C(=C\c2ccc(OCc3ccccc3F)cc2)C1=O,66.8% (inactive)
8,CC[C@]1(O)C[C@@H]2CN(CCc3c([nH]c4ccccc34)[C@@](C(=O)OC)(c3cc4c(cc3OC)N(C)[C@H]3[C@@](O)(C(=O)OC)[C@H](OC(C)=O)[C@]5(CC)C=CCN6CC[C@]43[C@@H]65)C2)C1,68.6% (inactive)
9,O=c1c2cc(F)ccc2sc2c(NCCCNCCO)nc3ccc(Cl)cc3c12,57.5% (inactive)
10,COc1cc2cc3c(=O)n4c(cc5cc(OC)ncc54)c(=O)n3c2cn1,95.2% (inactive)
11,Nc1ccc(-c2nn3c(CCC(=O)c4nc5ncccc5[nH]4)nnc3s2)c(O)c1,87.1% (inactive)
12,O=c1oc2ccc(Br)cc2c(=O)n1-c1ccc(Cl)cc1F,-1.08% (active)
13,COc1ccc(/C=C2\NC(=O)NC2=O)cc1O,100% (inactive)
14,CN(C)c1ccc(/C=C/c2ccnc3c(O)cccc23)cc1,16.9% (inactive)
15,O=C(c1ccccc1)N(C(=S)NCCc1ccc(Cl)cc1)c1ccccc1,59.6% (inactive)
16,O=c1oc2ccc(Cl)cc2c(=O)n1-c1ccc(F)cc1F,-10.7% (active)
17,CC(C)C[C@H](C(=O)N[C@@H](C)C(N)=O)N1CC=CCN(O)S1(=O)=O,103% [5 µM] (inactive)
18,O=C(Nc1ccc(Cl)cc1F)c1cc(I)ccc1O,-0.952% (active)
19,O=C(CCc1nnc2sc(Cc3ccccc3Cl)nn12)c1nc2ncccc2[nH]1,90.6% (inactive)
